TTR transcr act: increases transthyretin transcription | activation, % at 16.7 µM | AID 1117267 | SH-SY5Y TTR promoter Gaussia luciferase, luminescence; 100% = recombinant luciferase protein wells | 92,000 compounds, 1.3% hits;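 active = activation above the mean of all tested compounds plus 3 SD, cut at about 9.5% in these data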;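 also: cells exposed to compounds for one day before reading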
HuH7 TTR inh: decreases TTR transcription in HuH7 cells in activator counter-screen. HuH7 TTR promoter-Gaussia luciferase reporter, luminescence. AID 1117279. inhibition, % at 16.7 µM. 1,100 compounds, 4% hits. shares compounds with TTR transcr act;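 active = average inhibition above the solvent-only control wells' mean plus 3 SD, cut at about 15% in these data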;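 also: inhibitors lower well luminescence so higher value means more inhibition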
TTR up confirm: human TTR transcription activation, confirmation; shares compounds with TTR transcr act; SHSY5Y TTR promoter Gaussia luciferase, luminescence; 100% = purified Lucia enzyme wells, no cells; activation, % at 16.7 µM; 1,100 tested, under 10 active;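 active = mean activation above a set limit taken from the earlier primary screen, cut at about 11% in these data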
Hits are given with their value; . = inactive. The sample as a whole holds a higher share of hits than the screen did.

SMILES	TTR transcr act	others
Cc1ccc(N(CC(=O)Nc2c(C)n(C)n(-c3ccccc3)c2=O)S(C)(=O)=O)cc1C	.
CN(N=Nc1cccc([N+](=O)[O-])c1)c1cccc([N+](=O)[O-])c1	20.4	HuH7 TTR inh=.;TTR up confirm=.
CCCCCn1nnnc1C1(C)CN(S(C)(=O)=O)CC(=O)N1Cc1ccco1 (stereo not drawn)	.
CCCC/C=C1/[C@H](CC)N(C)C2=N[C@@H](c3ccccc3)CC(=O)N21	.
COc1cc(CN2CCC(C(=O)NC3CCCC3)CC2)cc(OC)c1O	.
Cc1cc(C)cc(NC(=O)OC2CC3CC2[C@H]2CCCCN2[C@H]3Cc2ccccc2)c1 (stereo partly drawn)	.
Cc1ccc(CN2CCCCC(NC(=O)c3cccc([N+](=O)[O-])c3)C2=O)cc1 (stereo not drawn)	.
O=S1(=O)N[C@H](Cc2ccccc2)COc2cc(Br)ccc21	.
CC(C)CN(C(=O)CSc1nnnn1C)C1CCS(=O)(=O)C1 (stereo not drawn)	.
COC(=O)[C@]12C[C@H](CC(=O)NCc3cccc(C(F)(F)F)c3)C(=O)N(CCC3=CCCCC3)C1=C[C@H](C1CCCC1)O[C@@H]2C	.
C[C@H]1CCC(=O)N([C@H](COc2ccccc2)Cc2ccccc2)CC1	14	HuH7 TTR inh=.;TTR up confirm=.
Cc1ccccc1CN1N=C(/C=C/c2ccccc2)CCC1=O	.
CCOc1ccc(NC(=O)C2Cc3ccccc3CN2S(=O)(=O)CC)cc1 (stereo not drawn)	20	HuH7 TTR inh=.;TTR up confirm=.
COc1cc(O)c(C(CC(=O)N2CCCC(C)C2)c2ccccc2)c(OC)c1 (stereo not drawn)	.
COC(=O)[C@]12C[C@H](CC(=O)N3CCN(C(=O)C4CC4)CC3)C(=O)N(Cc3cccc4ccccc34)C1=C[C@H](COCc1ccccc1)O[C@@H]2C	.
COC(=O)[C@]12C[C@H](CC(=O)NCCc3ccccc3OC)C(=O)N(Cc3ccccc3)C1=C[C@H](COCc1ccccc1)O[C@@H]2C	.
Cc1cccc(CN[C@@H]2CC[C@@]34CCCN3C(=O)CCC[C@H]4C2)c1	.
CCOC(=O)Cc1csc(SCC(=O)N2CCN(c3ccc(OC)cc3)CC2)n1	.
COC(=O)[C@]12CCCCC=C1N(Cc1ccc(OC)cc1)C(=O)[C@@H]2CC(=O)N1CCSCC1	.
COP(=O)(CC(=O)OC(C)(C)C)C(CC(C)C)NC(=O)OCc1ccccc1 (stereo not drawn)	.
CC(C)CCNC(=O)CSc1nc2c(c(=O)[nH]1)CCC2	.
CC(C)(CO)NC12CC3CC(CC(C3)C1)C2	.
CNC(=O)N(O)C1N(C)C(=O)N(Cc2ccccc2)C1(C)C (stereo not drawn)	.
O=C(O)CCc1ccc(-c2cccs2)n1NC(=O)c1ccco1	.
CN(C)NC(=S)Nc1cccc(Cl)c1	.
SMILES	TTR transcr act	others
Cc1c(N(C)S(=O)(=O)c2cc(C(=O)N3CCCC3)ccc2Cl)c(=O)n(-c2ccccc2)n1C	13.3	HuH7 TTR inh=.;TTR up confirm=.
Cc1cc(C)nc(NS(=O)(=O)c2ccc(NC(=O)C3CC3)cc2)n1	24.3	HuH7 TTR inh=.;TTR up confirm=.
Cc1cc(NC(=O)Nc2cccc(F)c2)n(-c2ccccc2)n1	.
CCOC(=O)C1CCCCN1C(=O)[C@@H]1CC=C[C@@H]2CCN(c3ccccc3)C(=O)[C@@H]21 (stereo partly drawn)	.
CC(=O)c1ccc(NC(=S)N2CCCCCC2)cc1	.
Cc1cccc(NC(=O)Nc2nc3ncccn3c2-c2ccc(F)cc2)c1	.
CN1CCN(c2ccc(Cl)cc2NC(=O)/C=C/c2cccc(F)c2)CC1	.
CCC[C@H]1[C@@H](NC(=O)c2cccc(N(C)C)c2)CC[C@@]23CCCN2C(=O)CCC[C@@H]13	.
O=C(CO/N=C/c1c(Cl)cccc1Cl)NNC(=O)c1cccc(Cl)c1	.
Cc1cccc(OCC(=O)NC2CCCc3ccccc32)c1C (stereo not drawn)	.
COc1cc(OC)c2c(C)cc(=O)oc2c1C(CCN1CCN(c2ccccc2)CC1)c1ccc2c(c1)OCO2 (stereo not drawn)	.
COc1cc2c(cc1OC)C1=NC(=O)CN1C(SCc1ccc(C)cc1)=N2	.
C[C@H](CO)N1C[C@H](C)[C@@H](CN(C)C(=O)c2cc(-c3ccccc3)on2)OCc2cnnn2CCCC1=O	.
COc1ccc(CNC(=O)O[C@H]2CC[C@@]34CCCN3C(=O)CCC[C@H]4C2)cc1OC	.
O=C(CO/N=C/c1c(Cl)cccc1Cl)NNC(=O)c1ccc(Cl)cc1	11	HuH7 TTR inh=.;TTR up confirm=.
COc1ccc(NS(=O)(=O)c2cccc(C(=O)O)c2)cc1	.
CC(C)n1nnnc1-c1cccc(Cl)c1	11.8	HuH7 TTR inh=.;TTR up confirm=.
O=C1CSCC(=O)N1c1ccccc1	34.5	HuH7 TTR inh=.;TTR up confirm=.
